The list is not random: actives were taken first. Their share in the collection is about 6%.
D3 antag = D3 dopamine receptor (human) antagonism | P35462 | D3R cells, DiscoveRx beta-arrestin luminescence, antagonist mode; active compounds read low | max response, negative = inhibition, % | actives 2.5% (n = 360,000) | AID 652054; in the data active = max response below about -50%; inconclusive = no clear call, values can overlap the other calls
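Cells plated overnight at 1500 cells/well, then exposed to library compounds with dopamine controls for 90 minutes at 37 degrees C. DiscoveRx reagent added for 30–60 minutes at room temperature; luminescence read, quantitative HTS format.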
D1 agonist = activates the human D1 dopamine receptor; actives 1% (n = 360,000); AID 504660; activation, % at 2 µM; P21728; HEK293 T-REx D1 cells, calcium flux, agonist mode; in the data active = activation above about 30%
Target sequence (P21728 whole entry, looked up): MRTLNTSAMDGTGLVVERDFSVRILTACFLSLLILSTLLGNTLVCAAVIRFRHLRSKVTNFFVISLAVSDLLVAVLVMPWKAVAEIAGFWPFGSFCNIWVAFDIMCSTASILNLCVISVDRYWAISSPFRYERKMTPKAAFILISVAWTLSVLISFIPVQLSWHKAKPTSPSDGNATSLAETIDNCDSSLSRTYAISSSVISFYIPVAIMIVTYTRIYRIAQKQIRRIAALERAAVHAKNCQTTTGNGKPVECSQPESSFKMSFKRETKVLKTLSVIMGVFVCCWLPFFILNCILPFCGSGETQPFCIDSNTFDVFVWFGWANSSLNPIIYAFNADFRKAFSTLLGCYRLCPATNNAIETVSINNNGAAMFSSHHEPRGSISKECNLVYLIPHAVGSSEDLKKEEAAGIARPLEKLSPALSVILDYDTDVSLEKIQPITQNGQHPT
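Tetracycline-induced HEK293 TREx D1 cells, force-coupled to calcium signalling, were dye-loaded with a no-wash calcium kit. Compound was pin-added after a 10 s baseline. Fluorescence was read kinetically at 1 cycle/s for 180 s, with calcium rises flagged as agonism.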
Chronic BCR inh = chronic active BCR signaling inhibition. AID 493014. Potency, µM (titrated, usually from 46.1 µM), hits mostly inhibitors. ABC-DLBCL IkBa-CBG/CBR reporter, luminescence ratio, 4 h. actives 0.05% (n = 340,000); active = well fitted inhibition curve with a large enough effect in the signal ratio, with a control signal flat, not every such curve was filed as active; inconclusive = small, poorly fitted or top-dose-only effect, or effect the other way, or a change in a side signal; the % refers to the signal ratio
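Compounds up to 46 uM were incubated four hours with TMD8 cells whose green CBG68 luciferase is fused to IkappaBalpha; red CBR luminescence normalised the signal, and concentration-effect curves were fitted to fusion, red and ratio data.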
D1 potentiator = enhances dopamine response at the human D1 receptor | P21728 | HEK293 TREx D1 cells, calcium flux, dopamine EC20 potentiation | potentiation, % at 10 µM | actives 0.036% (n = 360,000); in the data active = potentiation above about 30%
D3 ag = activates the human D3 dopamine receptor | P35462 | D3R DiscoveRx beta-arrestin cells, luminescence, 90 min | max activation, % | actives 0.58% (n = 410,000); in the data active = max activation above about 30%
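Agonist-mode cell screen: cells plated at 1500/well and incubated overnight at 37 °C, then exposed to library compounds for 90 min at 37 °C. Detection reagent was added for 30–60 min at room temperature, and luminescence was read.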
D1 antagonist = antagonists of human D1 dopamine receptor | P21728 | actives 3.2% (n = 360,000) | AID 504652 | activity change, negative = inhibition, % at 10 µM | HEK293 TREx D1 cells, calcium flux, dopamine EC80; active compounds read low; in the data active = activity change below about -30%
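After overnight tetracycline induction at 30 C, force-coupled D1 HEK293 cells took up a no-wash calcium dye at room temperature. Compounds were added and monitored 180 s, and the response to EC80 dopamine was then recorded.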
Large screens that a line does not name were inactive.

CCOC(=O)C1=CCN(S(=O)(=O)c2ccccc2Br)C1c1ccc(C)cc1 (stereo not given)	none (no result: D1 agonist, Chronic BCR inh, D1 potentiator, D1 antagonist)
CC(C)C[C@H]1CN=C(Nc2ccccc2)N1CCc1cccc(F)c1	none (no result: D1 agonist, D1 potentiator, D1 antagonist)
COc1ccccc1NC(=O)CCn1nc(-c2ccccc2OC)c2c(C)cc(C)nc21	none (no result: D3 antag, Chronic BCR inh)
OCC[C@@H]1C[C@H](O)[C@@H](O)[C@]2(OCc3cc(Cl)ccc32)O1	none (no result: D1 agonist, Chronic BCR inh, D1 potentiator, D1 antagonist)
O=[N+]([O-])c1cccc(/C=N/n2cnnc2)c1O	D3 antag -55
CC(Oc1ccc(Br)cc1)C(=O)Nc1ccc(S(=O)(=O)N(C)C2CCN(C)CC2)cc1 (stereo not given)	D1 agonist 126.2, D1 antagonist -52.2
CCN1CCN(c2ccc(NC(=O)c3ccc([N+](=O)[O-])o3)cc2Cl)CC1	D3 antag -72, Chronic BCR inh inconclusive
CCNC(=O)c1cnc2c(-c3ccccc3)c(C)nn2c1C	none (no result: D3 antag, Chronic BCR inh)
CCOc1ccc(C2C(C#N)=C(N)SC(N)=C2C#N)c(OCC)c1	none
CC(C)(C)CC(C)(C)NCC(O)COc1ccc2c(c1)CCC2 (stereo not given)	D3 antag -63 (no result: D1 agonist, Chronic BCR inh, D1 potentiator, D1 antagonist)
Cc1cc(C(=O)CSc2nnc(N)s2)c(C)n1Cc1cccs1	Chronic BCR inh inconclusive, D1 antagonist -39
COC(=O)CNC(=O)c1cccc(F)c1	none
Cc1cccc(-c2n[nH]c(=S)n2-c2ccccc2)c1[N+](=O)[O-]	none
